Compound activity as filed in PubChem.
JMJD2A Tudor inh = blocks the human JMJD2A Tudor domain; AlphaScreen JMJD2A-Tudor / H3K4me3 peptide binding; Potency, µM (highest dose often 114 µM), usual class: inhibitors; AID 504339; hit rate 4.4% among 390,000; further: nearly all actives have a fitted effect of over 50% in size
GLS inhibitor = inhibitors of human glutaminase (GLS); O94925; GLS enzymatic activity, qHTS titration; Potency, µM (titrated, usually from 45.5 µM), actives largely listed as inhibitors; hit rate 0.21% among 410,000
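hKGA; 45 mM KH2PO4 pH 8.2 + 0.02% Tween-20; cpd via pin tool; 1 mM Gln soln; GluOx/HRP/Amplex Red; RT 30 min; fluor. t0 & final.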
L3MBTL1 block = L3MBTL1 (human) inhibition | Q9Y468 | AlphaScreen L3MBTL1–H3K9me1 peptide binding | Potency, µM (top dose mostly 57.1 µM), hits mostly inhibitors | hit rate 0.66% among 230,000; further: nearly all actives have a fitted effect of over 60% in size
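L3MBTL1 50 nM + b-AHA-H3(1-15)K9me1 75 nM, 30 min RT; compound added, 30 min RT; streptavidin donor/Ni-chelate acceptor beads 10 ug/mL each final, 30 min RT dark; AlphaScreen read.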
HP1b chromo inh = blocks HP1-beta chromodomain binding to methylated histone tails; Potency, µM (highest dose often 114 µM), actives largely listed as inhibitors; hit rate 0.56% among 390,000; AID 540317; AlphaScreen HP1-beta / biotin-H3K9me3 peptide binding; further: nearly all actives have a fitted effect of over 70% in size
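Compound inhibition of the preformed complex between 50 nM HP1-beta and 50 nM biotinylated H3K9me3 peptide was read by AlphaScreen. Buffer was PBS pH 7.4 with 0.01% Tween-20. Incubations ran 30 min at room temperature, with 10 ug/mL donor/acceptor beads.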
G9a inh = inhibitors of human histone lysine methyltransferase G9a | Potency, µM (highest dose often 102 µM), most hits filed as inhibitors | hit rate 8.8% among 350,000 | G9a H3K9 monomethylation, AlphaScreen, 2 h; further: nearly all actives have a fitted effect of over 75% in size
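G9a (20 nM) preincubated 15 min RT with compounds, then 500 nM biotinylated H3K9 peptide and 20 uM SAM added; 2 h RT reaction. Monomethyl-H3K9 product detected by AlphaScreen with anti-H3K9me1 antibody, streptavidin donor and anti-rabbit IgG acceptor beads.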
BAZ2B block = inhibitors of human BAZ2B bromodomain. Q9UIF8. AlphaScreen BAZ2B-H3K14Ac peptide displacement. Potency, µM (titrated, usually from 114 µM), actives largely listed as inhibitors. hit rate 4.4% among 360,000. AID 504333; further: nearly all actives have a fitted effect of over 60% in size
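BAZ2B (50 nM) with biotin-H3(5-23)K14Ac peptide (50 nM) in PBS pH 7.4, 0.01% Tween-20, preformed 30 min, then compound 30 min at room temperature; top concentration 110uM. AlphaScreen streptavidin donor/nickel chelate acceptor beads (10 ug/mL final), 20 min dark, signal read.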
Hits are given with their value; – = inactive; ? = inconclusive; · = no result shown; [ ] = remark or other dose. Hits are enriched below; roughly 10% of the tested compounds scored in any of these assays. The call rests on the fitted dose curve; in most records, active means well fitted curve in the direction sought with a large enough effect; inconclusive means small, poorly fitted or top-dose-only effect, or another doubt; inactive means no such curve, though single readings can be large; an effect the other way counts as inactive or inconclusive.

SMILES	JMJD2A Tudor inh	GLS inhibitor	L3MBTL1 block	HP1b chromo inh	G9a inh	BAZ2B block
Cc1ccc2nc(CSc3nnc(NC(=O)COc4ccccc4F)s3)cc(=O)n2c1	–	–	·	–	–	–
O=C(O)COc1cccc(/C=C2/SC(=S)N(Cc3ccccc3)C2=O)c1	50.1µM	–	·	–	44.7µM	?
CC1(C)CCC(C)(C)c2cc(C(=O)Nc3ccc(C(=O)O)cc3)ccc21	·	·	·	·	–	·
COC(=O)C1=C(C)NC2=C(C(=O)c3ccccc32)C1c1cccc(OC)c1 (stereo not given)	–	–	·	–	50µM	–
Cc1noc(C)c1C(=O)N1CCC[C@@]2(CCN(Cc3cc(C(F)(F)F)cc(C(F)(F)F)c3)C2)C1	·	·	·	·	–[12.7 µM]	·
CC(=O)Nc1ccc(NC(=O)c2ccc(CN3CCc4ccccc4C3)cc2)cc1	–	–	–	–	–	–
COc1ccc(-n2c(=O)c3c4c(sc3n3c(=S)[nH]nc23)CCCC4)cc1	56µM	?	–	–	?	–
COc1ccccc1CCNC(=O)CSc1ccc(-c2ccco2)nn1	–	–	·	–	28.2µM	50.1µM
Cc1nc2cc(C(=O)O)ccc2n1-c1ccc(C(C)C)cc1	–	–	·	–	16µM	?
O=C1c2ccccc2C(=O)c2c1ccc1c(=O)n(C3CCCCC3)[nH]c21	25µM	–	–	–	7.9µM	50µM
C=CCNC(=O)CSc1nnc(-c2ccccc2Cl)n1-c1c(C)n(C)n(-c2ccccc2)c1=O	–	–	·	–	–[12.7 µM]	–
NC(=O)C1CCN(c2oc(-c3ccccc3)nc2S(=O)(=O)c2ccc(Br)cc2)CC1	32µM	–	·	–	·	?
COc1ccccc1N1CCN(C(CNC(=O)C(=O)NCCCN(C)C)c2cccnc2)CC1 (stereo not given)	–	–	·	–	–	–
NNc1ccccc1C(F)(F)F	32µM	–	?	?	2.8µM	50µM
COc1ccc(OCCCCN(C)Cc2ccccc2)cc1	20µM	–	–	?	?	71µM
Cc1cc(C)n(CC(O)Cn2c(C)c(C)c3ccccc32)n1 (stereo not given)	3.55µM	–	·	?	12.6µM	35.5µM
CCN(CC)CCNC(C(=O)Nc1ccc([N+](=O)[O-])cc1Br)c1ccccc1 (stereo not given)	–	–	–	–	?	?
Cc1cnc(NC(=O)Cc2ccc(Br)cc2)s1	–	–	–	–	–	–
Cc1ccccc1NC(=O)c1ccc(S(=O)(=O)N2CCCC2)cc1	–	–	·	–	–	–
COc1ccc(C)cc1NC(=O)C1CCCN1C(=O)OCc1ccccc1 (stereo not given)	–	–	–	–	–	–
COc1ccccc1CNC(=O)c1cnc2sc(N3CCOCC3)nn2c1=O	–	–	·	–	–	–
Cc1ccc(OCc2nc(C#N)c(NCCCn3ccnc3)o2)cc1	–[11.4 µM]	–	–	–	?	50µM
O=C(CCNS(=O)(=O)c1cccc2nsnc12)Nc1ccc(F)cc1	–	–	·	–	–	–
Fc1ccccc1-n1cn[nH]c1=S	28.2µM	–	–	–	10µM	–
COc1cccc(CNC(=O)c2cnc(N3CCCC3)nc2C)c1	–	–	·	–	–	–
SMILES	JMJD2A Tudor inh	GLS inhibitor	L3MBTL1 block	HP1b chromo inh	G9a inh	BAZ2B block
CCCC(=O)NC(=S)NNC(=O)c1ccc([N+](=O)[O-])cc1	71µM	–	–	–	3.2µM	–
N#Cc1ccc(C(=O)OCC(=O)N2CCCC2)cc1	–	–	·	–	45µM	–
COc1ccc(NC(=O)CN(C)CC(=O)Nc2ccc(N3CCOCC3)cc2)c([N+](=O)[O-])c1	?	–	·	–	–	45µM
Cc1cc(C)nc(SCC(=O)c2ccc(O)c(O)c2)n1	12.6µM	–	·	–	1.78µM	?
Cc1ccc(N2CC(C(=O)Nc3nccs3)CC2=O)cc1Cl (stereo not given)	–	–	·	–	–[12.7 µM]	–
COCCNC(=O)C(OC(=O)c1cc2oc(C)cc2n1C)C(C)C (stereo not given)	–	–	–	–	?	79µM
COc1cccc(CNC(=O)c2ccc(-n3c(C)cc4c3CCCC4)cc2)c1	–	–	·	–	?	–
O=C1c2cccc3c(O)ccc(c23)C(=O)N1Cc1ccco1	–	–	?	–	40µM	–
COc1ccc(-c2nc3ncccn3c2Nc2ccccc2)cc1	–	–	–	–	–	–
O=C(Nc1ccccn1)C(=O)Nc1ccccn1	–	–	–	–	–	–
CCC(C)(C)n1nnnc1C(c1ccc(O)c(OC)c1)N1CCN(c2nc3ccccc3s2)CC1 (stereo not given)	–	–	–	–	2.5µM	–
O=C1CCCN2N=C(SCC(=O)Nc3ccc([N+](=O)[O-])cc3)SC2=N1	56µM	–	·	–	–	–
COc1cccc(=O)c2c(C)n(C)c(C)c12	?	–	?	–	16µM	?
Cn1c(=O)[nH]c(=O)c2[nH]c(CN3CCN(C(=O)c4ccco4)CC3)nc21	3.2µM	–	–	–	?	–
COc1cccc(C2c3[nH]c4ccccc4c3C[C@H]3C(=O)N(C4CCN(Cc5ccccc5)CC4)CC(=O)N23)c1 (stereo not given in full)	?	–	·	–	–[12.7 µM]	?
COc1ccc(C2CC(c3ccccc3)=NN2C(=O)CCC(=O)O)cc1 (stereo not given)	–	–	–	–	·	–
COc1cccc(C2C3=C(Nc4[nH]n(-c5ccccc5)c(=O)c42)c2ccccc2C3=O)c1 (stereo not given)	·	·	–	·	10µM	?
Cc1ccc(NC(=O)NCCc2c(C)nn(C)c2C)cc1Cl	–	–	·	–	–	–
Cc1ccc(CN(Cc2ccco2)C(=O)c2ccccc2Br)o1	?	–	·	–	?	?
CC(C)c1nc2ccc(C(=O)NCc3ccc(N(C)C)cc3)cc2o1	?	–	·	–	15.8µM	?
CN(C)CCNc1cc(-c2ccncc2)nc2ccccc12	–	–	–	–	22µM	?
COc1cc(/C=C2/C(=O)NN(c3cccc(C)c3)C2=O)ccc1OC(=O)c1ccco1	–	?	–	–	?	?
Cc1ccc(-n2c(=S)[nH]c3sc4c(c3c2=O)CCc2ccccc2-4)cc1	–	–	–	–	–	–
